Laboratory results as given in PubChem BioAssay AID1224854 (National Center for Advancing Translational Sciences (NCATS), 2016).
Results filed as inconclusive are left out. A call without a number means that no potency is given here. Calls of active or inactive are those of the source. Calls follow the shape of the dose curve; as a rule, active = well fitted activation curve with a large enough effect; inconclusive = small, poorly fitted or top-dose-only effect; inactive = flat fitted curve, though single readings scatter.

experiment: Cell viability assay for measurement of the protective activity of small molecules against cell death caused by Zika virus infection in human astrocytoma cells; details: SNB-19 Zika virus cytoprotection, ATP luminescence, 72 h; series mostly up to 46.1 µM
Source text: National Center for Advancing Translational Sciences [NCATS] Johns Hopkins University School of Medicine Florida State University Assay Overview: Zika virus infection causes cell death in certain cell types including human neural progenitor cells (hNPCs), astrocytes, and astrocytoma cell line (SNB-19). This cell viability assay measures the ATP content (level) in human astrocytoma cells (SNB-19) using a luminescence readout that is proportional to viable cell numbers. Decrease in the luminescence signal after Zika virus infection indicates the cell death caused by Zika virus. Small molecule inhibitors […] the decreased luminescence signal after Zika virus infection, indicating the protective effect of that small molecule on the cell death caused by Zika virus infection. This observed protective effect of small molecules against Zika virus induced cell death may result from inhibition of virus replication or cellular response to the virus infection.
Assay Protocol Summary: The medium for SNB-19 cells is composed of RPMI 1640 (ATCC, Cat.# 30-2001), 10% fetal bovine serum (FBS) (GE healthcare Life Sciences, Cat.# SH30071.03), and 1% Pen/Strep (Gibco, Cat.# 15140-122). The ATP content assay kit (PerkinElmer, Cat.# 6016731) was used to determine cell viability. The reagent was reconstituted and prepared as described by the manufacturer. Cells were seeded in 384- or 1536-well assay plates and cultured at 37 C with 5% CO2 for 16 to 20 hours. The typical cell seeding density in the 1536-well plate assay is 250 cells/well in 3ul medium for SNB-19 cells in tissue culture treated plates. Compounds were added to cells and incubated for one hour before addition of ZIKV solution to cells (2 FFU/cell). After incubation at 37 C with 5% CO2 for 72 hours, the reagent mixture of the ATP content assay kit was added to each well, followed by incubation at room temperature for 10 minutes. The luminescence intensity of the assay plates was measured using a ViewLux plate reader (PerkinElmer). […] The percentage inhibitions of the decreased cell viability by small molecule inhibitors were then calculated.

| Structure (SMILES) | Potency |
| --- | --- |
| CC(=C(CCOC(=O)C(C)C)SSC(CCOC(=O)C(C)C)=C(C)N(C=O)Cc1cnc(C)nc1N)N(C=O)Cc1cnc(C)nc1N | inactive |
| CC(C)[C@H]1C(=O)N[C@H](CO)Cc2c[nH]c3cccc(c23)N1C | 2450 nM (active) |
| CN1CC[C@@]2(C)c3cc(OC(=O)Nc4ccccc4)ccc3N(C)[C@@H]12 | inactive |
| COc1cccc2c1C(=O)c1c(O)c3c(c(O)c1C2=O)C[C@@](O)(C(=O)CO)CC3OC1CC(N2CCOC(OC)C2)C(O)C(C)O1 (stereo partly drawn) | 388 nM (active) |
| O=S(=O)(CC1CS1)c1ccc(Oc2ccccc2)cc1 (stereo not drawn) | inactive |
| O=C1CCC[C@@H]2[C@H]3CCCN4CCC[C@@H](CN12)[C@@H]34 | inactive |
| S=C(SSC(=S)N1CCCCC1)N1CCCCC1 | 17300 nM (active) |
| Cc1ccc([N+](=O)[O-])[c]2c1[O][Hg]2 | inactive |
| COP(=S)(OC)SCN1C(=O)c2ccccc2C1=O | inactive |
| CC(C)N[C@@H]1CCn2c(=O)[nH]c3cccc(c32)[C@@H]1O | inactive |
| O=C(Nc1ccc(Br)cc1)c1cc(Br)cc(Br)c1O | inactive |
| CN1CC(=O)N2C(Cc3c([nH]c4ccccc34)[C@H]2c2ccc3c(c2)OCO3)C1=O (stereo partly drawn) | inactive |
| O=c1c2ccccc2[se]n1-c1ccccc1 | inactive |
